Assay results published in paper PMC5540273 (PLoS ONE, 2017).

test system: WNK1; details: concentration: 1 μM, replicates: in singlicate; n = 1
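Also: KINOMEscan kinase panel screen.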

SMILES	%Inh
CN1CCN(Cc2cccc(-c3ccc4c(Nc5ccc(Oc6ccccc6)cc5)ccnc4c3)c2)CC1 [GW578342]	0%
O=C(Nc1ccccc1F)NC1CCN(c2ccnc(Nc3ccc(F)cc3)n2)CC1 [GSK1379800]	9%
Cl.c1ccc(-c2ccc3c(Nc4ccc5[nH]ncc5c4)ccnc3c2)nc1 [GW440137]	11%
CCn1c(-c2nonc2N)nc2c(C#CC(C)(C)O)nc(OC[C@H](N)c3ccccc3)cc21 [GSK943949]	0%
O=C(Nc1cccc(-c2nn3ccccc3c2-c2ccnc(Nc3cccc(C(F)(F)F)c3)n2)c1)c1c(F)cccc1F [GSK292658]	5%
Cn1cc(-c2ccc3c(c2)CCN3C(=O)Cc2cccc(F)c2)c2c(N)ncnc21 [GSK2603358]	13%
COc1cc(Nc2nccc(N3CCC(NC(=O)c4cc5ccccc5s4)C3)n2)cc(OC)c1OC (stereo not drawn) [GSK1379760]	0%
COCCOCCOc1cc2ncc3c4ccc(C#N)cc4[nH]c3c2cc1OC	0%
Cl.Cl.NCC(NC(=O)c1cc(-c2ccccc2)c(-c2ccnc3[nH]ccc23)s1)c1ccccc1 (stereo not drawn) [GSK1321561]	5%
COc1cc(Nc2nccc(-c3c(-c4cccc(NC(=O)c5c(F)cccc5F)c4)nn4ncccc34)n2)cc(OC)c1OC [GSK327238]	1%
CN(C)S(=O)(=O)c1cc(-c2ccc3nccc(-c4cccc(S(N)(=O)=O)c4)c3c2)cnc1N [GSK1669921]	0%
Cl.Cl.NCC(NCc1ccc(-c2ccnc3[nH]ccc23)s1)c1ccccc1 (stereo not drawn) [GSK1321565]	0%
Cc1ccc(S(=O)(=O)Nc2ccc(Nc3nccc(Nc4cccc5[nH]ncc45)n3)cc2)cc1 [GSK581271]	4%
CC(=O)Nc1nc2cnc(Nc3cc(NC(=O)c4cccc(C5(C#N)CC5)c4Cl)ccc3C)nc2s1	0%
CNC(=O)c1ccccc1Nc1nc(Nc2ccc(N3CCOCC3)cc2)ncc1Cl.Cl [GSK1576028]	12%
Cc1ccc(C(=O)N2CC[C@@H](O)C2)cc1-n1c(C)cc(OCc2ccc(F)cc2F)c(Br)c1=O	0%
COc1ccc(Nc2nccc(N3CCC(NC(=O)Nc4cccc(OC)c4)C3)n2)cc1 (stereo not drawn) [GSK1379742]	0%

SMILES	%Inh
Cl.Cl.NCC(C(=O)Nc1cc(Br)c(-c2ccnc3[nH]ccc23)s1)c1ccccc1 (stereo not drawn) [GSK1269851]	7%
Oc1cc(Nc2ccnc3cc(I)ccc23)ccc1F [GW552771]	1%
COc1ccc(Nc2nccc(NCCNC(=O)c3cc4ccccc4s3)n2)cc1 [GSK1379896]	6%
CCS(=O)(=O)c1ccc(OC)c(Nc2nccc(-c3c(-c4cccc(NC(=O)c5c(F)cccc5F)c4)nn4ncccc34)n2)c1 [GSK326180]	17%
COc1cccc(C(=O)Nc2cccc(Oc3ccc4nc(NC(=O)C5CC5)cn4n3)c2)c1	0%
CN(C)Cc1ccc(-c2ccc3c(Nc4ccc(Oc5ccccn5)cc4)ccnc3c2)o1 [GW567148]	17%
Clc1ccc(-c2nn3ncccc3c2-c2ccnc(Nc3ccc4c(c3)OCCO4)n2)cc1 [GW829116]	0%
Cl.c1ccc(-c2ccc3c(Nc4ccc5[nH]ccc5c4)ccnc3c2)nc1 [GW440138]	0%
Fc1ccc(-c2ncn(C3CCNCC3)c2-c2ccnc(Oc3ccc(-c4ccccc4)cc3)n2)cc1 [SB-245391]	42%
O=C(Nc1cccc(Oc2ccc3nc(NC(=O)C4CC4)cn3n2)c1)c1ccccc1C(F)(F)F	0%
COc1cccc(C2=C(Nc3ccc(Cl)c(C(=O)O)c3)C(=O)NC2=O)c1 [SB-390769]	100%
Cc1ccc(C(=O)Nc2ccc(Nc3ccnc4cc(-c5nccs5)ccc34)cc2O)cc1.Cl [GW494702]	6%
Cc1ccc(C)c(NC(=O)NC2CCN(c3ccnc(Nc4ccc(F)cc4)n3)C2)c1 (stereo not drawn) [GSK1379720]	5%
COc1ccc(-c2coc3ccc(-c4nnc(SCc5ccc(OC)c(C(F)(F)F)c5)o4)cc23)cc1	0%
COc1cc(Nc2ncc3c(C)nc(-c4cc5ccccc5[nH]4)n3n2)cc(OC)c1OC [GW869516]	0%
O=C(NC1CCN(c2ccnc(Nc3ccc(F)cc3)n2)C1)c1cc2ccccc2s1 (stereo not drawn) [GSK1379716]	20%
